Source: PubChem BioAssay (NCI)
“And” between values parts separate entries of the source, which are not always exact repeats. Identical values can stand only once. This is part of a sample that, as a whole, favours compounds with a hit. Of some 83,000 tested, about 20% had one in any assay.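 Testing used 96-well plates and a 48-hour single-concentration exposure. Example: -40 means 40% of the starting cells died.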 The source made the active and inactive calls. How the source made its calls: active means growth percent below 10; inactive means the rest.

system: MDA-MB-468 breast; assay: NCI-60 one-dose screen, 48 h (100 = growth as untreated, 0 = no growth, -100 = all killed); conditions: 10 µM unless noted

Structure (SMILES) | growth
O=C(CCOCCNC(=O)COc1ccc2c(c1)OCC(c1ccc(F)cc1)C2=O)NCCCC(O)(P(=O)(O)O)P(=O)(O)O (stereo not given) | 106% (inactive)
c1csc(-c2nc(-c3cc4ccccc4c(N4CCOCC4)n3)cs2)c1 | 5.77% (active)
CCN(CC)CCCC(C)Nc1cc(O)cc2cccnc12 (stereo not given) | 73.9% (inactive)
CCC(c1ccc(OC)cc1)C(CC)c1ccc(OCC[N+](C)(C)C)cc1 (stereo not given) | 19.3% (inactive)
Clc1ccc(Cn2cc(-c3nc4ccc(Br)nc4n3Cc3ccc(Cl)cc3)c3cccnc32)cc1 | 60.7% (inactive)
Cc1nc2sc(C(=O)Nc3cccc(Cl)c3C)c(N)c2cc1C(=O)c1ccccc1 | -4.28% (active)
O=[N+]([O-])c1ccc(C2CC(c3ccccc3)=Nc3ccccc3S2)cc1 (stereo not given) | 77.7% (inactive)
COc1ccc(-c2nc3ncccn3c2-c2nnc(-c3ccsc3C)o2)cc1 | 86.1% (inactive)
CCNc1ncnc2n[nH]nc12 | 97.2% (inactive)
COc1ccc(CCNc2nc3c(c(=O)n(Cc4ccc(Br)cc4)c(=O)n3C)n2C)cc1OC | 109% (inactive)
CN(C)c1ccc2nc3ccc(=N)cc-3sc2c1 | 38.6% (inactive)
C=CCn1cc(-c2nc3ccccc3s2)c2cc(-c3ccc4c5c(cccc35)C(=O)N(CCN3CCNCC3)C4=O)ccc21 | 88.4% (inactive)
CN(C)C(C)(C)CC(C)(C)C | 116% (inactive)
Nc1nc(N)c2[nH]cnc2n1 | 69.9% (inactive)
COc1ccc(Cl)cc1NC(=O)c1cc2c([nH]1)-c1nc(N)sc1CCC2 | 103% (inactive)
COc1ccc(C2CC(c3ccc(OC)c(OC)c3)=NN2C(=O)c2cc(OC)c(OC)c(OC)c2)c(OC)c1 (stereo not given) | 53.6% (inactive)
COc1ccc(-c2cnnn2-c2nonc2-n2cccc2)cc1 | 4.28% (active)
C#C[C@]1(O)CC[C@H]2[C@@H]3CC=C4c5sc(Nc6ccc(C)cn6)nc5CC[C@]4(C)[C@H]3CC[C@@]21C | -23.1% (active)
CC(C)(C)n1cc(-c2ccnc(NCCNS(=O)(=O)c3ccc(Br)cc3)c2)c(-c2cccc(O)c2)n1 | 2.11% (active)
Cn1c2ccccc2c2c(OC(=O)c3ccccc3)c3c(nc21)-c1ccccc1C3 | 100% (inactive)

Structure (SMILES) | growth
NC(=O)c1ccc2c(c1)OCO2 | 88.9% (inactive)
Nc1ccc2c(c1)Cc1cc(NC(=O)C(F)(F)F)ccc1-2 | 75.7% (inactive)
O=C(NCCN1CCOCC1)OCc1ccc2c(Cl)cc(Cl)c(O)c2n1 | 81.6% (inactive)
O=C(NCCCNc1cc(-c2cn(-c3ccccc3)nc2-c2cccc(O)c2)ccn1)Nc1ccc(F)cc1 | -19.4% (active)
Nc1nc(N)c2c(n1)NC(c1cccc(Nc3ccnc4cc(C(F)(F)F)ccc34)c1)CC(c1ccccc1)=N2 (stereo not given) | 18.5% (inactive)
COc1ccc(Cn2cc3c(c2-c2cc(OC)c(OC)c(OC)c2)CCc2c(CN4CCOCC4)noc2-3)cc1 | 45.5% (inactive)
Cc1ccc(S(=O)(=O)NCCCNc2nccc(-c3[nH]c(-c4ccccc4)nc3-c3ccc(F)c(O)c3)n2)cc1 | 33.9% (inactive)
Nc1nc(-c2cccnc2)nc2c1sc(=S)n2-c1ccccc1 | 103% (inactive)
Clc1ccc(/C=C2\CCCC3C2=Nc2ccccc2NC3c2ccc(Cl)cc2)cc1 (stereo not given) | 60% (inactive)
CC1(C)C(=O)/C(=C\c2cccnc2)C[C@]2(C)[C@H]3CC=C4[C@@H]5C[C@@](C)(C(=O)O)CC[C@]5(C)CC[C@@]4(C)[C@]3(C)CC[C@@H]12 | 95.8% (inactive)
Cc1ccc(-c2nc([P+](c3ccccc3)(c3ccccc3)c3ccccc3)c(S(=O)(=O)c3ccc(C)cc3)o2)cc1 | -21.5% (active)
N#Cc1cccc(OCc2nc(N)nc(N)c2-c2ccc(Cl)c(Cl)c2)c1 | 19.3% (inactive)
CCC(O)c1ccccc1 (stereo not given) | 108% (inactive) and 97.6% (inactive)
Cc1nc(N)sc1C(=O)NCCO | 96.8% (inactive)
CC(c1ccccc1)N1C(=O)C(C2SC(=S)N(C(C)c3ccccc3)C2=O)SC1=S (stereo not given) | 44.2% (inactive)
CCN(CC)CCN1C(=O)c2cccc3c(-c4ccc5c(c4)ncn5C4CCCCC4)ccc(c23)C1=O | -6.34% (active)
Fc1ccc(-c2cc3nc(C(Cl)Cl)nc(-c4ccccc4)n3n2)cc1 | -59.1% (active)
O=C(NNc1nc2cc(F)c(F)cc2n2cccc12)c1ccncn1 | -25.6% (active)
CCOC(Cc1c(N)[nH]c(=S)[nH]c1=O)OCC | 101% (inactive)
COc1ccc2nc3cc(Cl)ccc3c(N3CCN(c4ccnc(Nc5ccc(F)cc5)n4)CC3)c2c1 | 63.8% (inactive)
